Rows were chosen to be rich in hits. Some 9% of all compounds tested hit in one or more screens of this group.
JMJD2A Tudor inh = qHTS Assay for Inhibitors of JMJD2A-Tudor Domain | AlphaScreen JMJD2A-Tudor / H3K4me3 peptide binding | Potency, µM (doses to about 114 µM), for the others: top-dose activity change, negative = inhibition, most hits filed as inhibitors | 390,000 tested, 4.4% active | Lysine-specific demethylase 4A (Homo sapiens), O75164 | AID 504339, 2011; also: % is scaled to controls: 0 for no effect and ±100 for the full control effect; nearly all actives have a fitted effect of over 50% in size
Target sequence (O75164 whole entry, looked up, the tested form may be a part): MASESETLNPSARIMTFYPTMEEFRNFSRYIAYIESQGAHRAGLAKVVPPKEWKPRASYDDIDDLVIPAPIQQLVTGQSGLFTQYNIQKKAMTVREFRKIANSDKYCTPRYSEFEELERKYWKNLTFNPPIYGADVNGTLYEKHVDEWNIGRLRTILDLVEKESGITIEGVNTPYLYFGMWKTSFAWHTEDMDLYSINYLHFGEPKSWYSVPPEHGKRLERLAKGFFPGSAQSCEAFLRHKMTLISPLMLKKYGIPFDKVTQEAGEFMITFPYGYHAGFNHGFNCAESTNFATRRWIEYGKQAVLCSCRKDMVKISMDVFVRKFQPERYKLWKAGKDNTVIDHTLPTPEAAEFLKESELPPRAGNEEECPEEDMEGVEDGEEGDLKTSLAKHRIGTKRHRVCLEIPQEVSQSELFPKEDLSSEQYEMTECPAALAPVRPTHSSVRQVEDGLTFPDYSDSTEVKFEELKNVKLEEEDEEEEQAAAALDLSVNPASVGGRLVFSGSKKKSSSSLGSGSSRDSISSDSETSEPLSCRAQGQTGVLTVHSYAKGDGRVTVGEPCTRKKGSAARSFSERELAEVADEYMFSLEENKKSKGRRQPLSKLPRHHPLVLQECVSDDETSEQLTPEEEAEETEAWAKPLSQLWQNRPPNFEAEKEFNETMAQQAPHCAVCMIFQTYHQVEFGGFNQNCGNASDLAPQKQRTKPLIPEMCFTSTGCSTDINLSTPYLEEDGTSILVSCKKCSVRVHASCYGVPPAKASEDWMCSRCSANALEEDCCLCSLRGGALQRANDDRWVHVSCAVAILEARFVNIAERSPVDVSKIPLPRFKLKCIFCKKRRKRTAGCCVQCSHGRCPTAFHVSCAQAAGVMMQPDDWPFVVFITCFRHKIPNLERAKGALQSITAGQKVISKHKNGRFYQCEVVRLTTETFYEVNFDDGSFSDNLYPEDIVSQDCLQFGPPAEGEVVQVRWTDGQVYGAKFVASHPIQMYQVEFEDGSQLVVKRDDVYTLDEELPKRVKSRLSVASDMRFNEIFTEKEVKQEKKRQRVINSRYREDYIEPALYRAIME
HP1b chromo inh = HTS for Inhibitors of HP1-beta Chromodomain Interactions with Methylated Histone Tails; AlphaScreen HP1-beta / biotin-H3K9me3 peptide binding; Chromobox protein homolog 1 (Homo sapiens), P83916; Potency, µM (top dose mostly 114 µM), for the others: top-dose activity change, negative = inhibition, usual class: inhibitors; 390,000 tested, 0.56% active; AID 540317, 2011; also: nearly all actives have a fitted effect of over 70% in size
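Compound inhibition of the preformed complex between 50 nM HP1-beta and 50 nM biotinylated H3K9me3 peptide was read by AlphaScreen. Buffer was PBS pH 7.4 with 0.01% Tween-20. Incubations ran 30 min at room temperature, with 10 ug/mL donor/acceptor beads.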
PLK1 PBD block = qHTS for Inhibitors of PLK1-PDB (polo-like kinase 1 - polo-box domain): Primary Screen. Plk1 PBD binding of FITC phosphopeptide, fluorescence polarization. Serine/threonine-protein kinase PLK1 (Homo sapiens), P53350. Potency, µM, without a hit: max response, negative = inhibition, hits mostly inhibitors. 360,000 tested, 2.8% active. AID 720504, 2013; also: series mostly up to about 57 µM; % is scaled to controls: 0 for no effect and ±100 for the full control effect; nearly all actives have a fitted effect of over 65% in size
BAZ2B block = qHTS Assay for Inhibitors of BAZ2B. Bromodomain adjacent to zinc finger domain protein 2B (Homo sapiens), Q9UIF8. AlphaScreen BAZ2B-H3K14Ac peptide displacement. Potency, µM (titrated, usually from 114 µM), inactives show at the highest dose activity change, negative = inhibition, usual class: inhibitors. 360,000 tested, 4.4% active. AID 504333, 2011; also: % is scaled to controls: 0 for no effect and ±100 for the full control effect; nearly all actives have a fitted effect of over 60% in size
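BAZ2B 50 nM plus b-H3(5-23)K14Ac 50 nM, PBS pH 7.4/0.01% Tween-20, 30 min RT; compound added (max 110 uM), 30 min RT; streptavidin donor/Ni-chelate acceptor beads 10 ug/mL final, 20 min dark; AlphaScreen read.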
ALOX12 inh = Primary qHTS assay for inhibitors of human arachidonate 12S-lipoxygenase (ALOX12): Round 2. purified 12hLO, xylenol orange hydroperoxide absorbance. Potency, µM (titrated, usually from 108 µM), for the others: at the top dose activity change, negative = inhibition, hits mostly inhibitors. 580,000 tested, 1.1% active. AID 1671190, 2021; also: % is scaled to controls: 0 for no effect and ±100 for the full control effect
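Purified human 12hLO (150 nM final) in 25 mM Hepes, 0.01% Triton X-100, pH 7.0 was preincubated 15 min at room temperature with compound. Then 40 uM arachidonic acid was added, 30 min. Hydroperoxide was read by Fe-XO absorbance ratio 573/405 nm.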
G9a inh = qHTS Assay for Inhibitors of Histone Lysine Methyltransferase G9a; Histone-lysine N-methyltransferase EHMT2 (Homo sapiens), Q96KQ7; 350,000 tested, 8.8% active; G9a H3K9 monomethylation, AlphaScreen, 2 h; Potency, µM (highest dose often 102 µM), for the others: at the top dose activity, negative = inhibition, usual class: inhibitors; also: % is scaled to controls: 0 for no effect and ±100 for the full control effect; nearly all actives have a fitted effect of over 75% in size
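Enzyme 20 nM + cpd, 15 min RT; add b-H3K9 pep 500 nM / SAM 20 uM; 2 h RT; anti-H3K9me1 Ab 0.5 ug/mL + SA donor / anti-rabbit acceptor beads 20 ug/mL each, 10 min; AlphaScreen read.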
* hit, by the source's call; ? = inconclusive; . = no result given; ! = a repeat was not active; [ ] = another dose, or the depositor's remark. Calls follow the shape of the dose curve; as a rule, active = well fitted curve in the direction sought with a large enough effect; inconclusive = small, poorly fitted or top-dose-only effect, or another doubt; inactive = no such curve, though single readings can be large; an effect the other way counts as inactive or inconclusive. Potency is read from the fitted curve at half-maximal effect.

SMILES | JMJD2A Tudor inh | HP1b chromo inh | PLK1 PBD block | BAZ2B block | ALOX12 inh | G9a inh
CCOCC(=O)Nc1nnc(C)s1 | -2.3% | 18.3% | -25.5% | 10.8% | ? | 44.7µM*
Cc1cc(C)c(NC(=O)/C(=C/c2ccco2)c2ccccc2)c(C)c1 | -33.3% | -3.2% | -15.1% | -36.3% | ? | 44.7µM*
COc1ccccc1/C=C/CN1CCN(c2ccccc2)CC1 | 22.4µM* | ? | 0.2% | 50.1µM* | ? | 11.2µM*
COc1ccc(/C=C2/CCCC(CN(C)C)C2=O)cc1 (stereo not drawn) | -24.3% | 29.1% | 23.8µM* | . | ? | .
COc1ccc(NC(=O)C(=O)NCCN2CCN(C(=O)c3cccc(Br)c3)CC2)cc1 | -6.9% | 17.7% | -0.5% | -9.0% | 9.6% | 31.2%
CCn1c(SCC(=O)c2c(N)n(C3CC3)c(=O)[nH]c2=O)nnc1-c1ccccc1OC | -18.4% | 27.3% | -5.2% | 4.5% | ? | 2µM*
S=C(NCCCCNC(=S)NCc1ccccc1)NCc1ccccc1 | -1.4% | -11.0% | ? | -20.3% | ? | 44.7µM*
CCc1ccc(-n2nc3cc(C)c(N)cc3n2)cc1 | 89.1µM* | -2.0% | ? | 31.6µM* | 20µM* | 1.12µM*
CC(=O)Nc1ccc(S(=O)(=O)Nc2nc3ccccc3nc2N2CCc3ccccc3C2)cc1 | -23.1% | 11.8% | -22.9% | -5.3% | -11.2% | -2.3%[59 µM]
CN(C)CCCN1c2ccccc2Sc2ccccc21 | -13.7% | 24.4% | -8.1% | ? | ? | 44.7µM*!
NC(=O)c1cccc(C(=O)N2CCCC(c3nc4ccccc4o3)C2)c1 (stereo not drawn) | . | . | . | . | 8.5% | .
Cc1ccc(CN2C(=O)C(=O)c3cc(Br)cc(C)c32)cc1 | 25.1µM* | 12.6µM* | . | 12.6µM* | 14.1µM* | 11.2µM*
O=C(c1ccc(Br)cc1)N1CCC(C(=O)N2CCN(c3ccccc3)CC2)CC1 | -11.3% | 30.5% | 4.6% | -30.7% | -10.3% | ?
CCOC(=O)c1cc(S(=O)(=O)N2CCN(c3ccc(F)cc3)CC2)[nH]n1 | -21.1% | 7.3%[57 µM] | . | ? | -4.9% | 28.2µM*
O=C(N/N=C/c1ccoc1)c1cc(O)cc(O)c1 | 25.1µM* | 44.7µM* | ? | 20µM* | 391.5% | .
CCNc1sc(C(C)=O)c(N)c1C#N | . | . | . | . | 3.16µM* | .
CN(CC(=O)Nc1cccc(F)c1)C(=O)c1ccc2c(c1)CC(c1ccccc1)OC2=O (stereo not drawn) | ? | -2.0% | 2.8% | ? | -24.1% | 14.1µM*
CC1CCN(CCNC(=O)C2CCCN(c3ncnc4c3nc3n4CCCCC3)C2)CC1 (stereo not drawn) | -12.8% | 31.7% | -1.5% | 3.3% | 5.4% | .
O=C(/C=C\Nc1ccc2c(c1)OCO2)c1ccc2c(c1)OCO2 | ? | -18.7% | 10.6µM* | -15.5% | -23.3% | 4.7%
Cc1ccc2c(c1)c1c3n2CCN(C(=O)c2ccc(C(F)(F)F)cc2)C3CCC1 (stereo not drawn) | ? | -6.7% | . | 28.2µM* | -22.8% | ?
CC(C)(C)c1ccc(O)c(N=Cc2cc3c(cc2[N+](=O)[O-])OCO3)c1 | ? | ? | 26.7µM* | 50.1µM* | 35.5µM* | 5.9%[0.501 µM]
O=C(/C=C/c1ccccn1)c1cc(Cl)cc(Cl)c1O | -1.5%[11.4 µM] | 15.7% | ? | -35.0% | ? | 50.1µM*
CCNC(=S)N(CCc1c(C)[nH]c2ccc(OC)cc12)Cc1cccnc1 | ? | 25.5% | -8.2% | ? | -0.2% | -42.0%
O=C(NCc1ccccn1)c1nc(-c2cccs2)no1 | -27.1% | 11.8% | 26.7µM* | 2.3% | -13.5% | 28.2µM*
Oc1ccc(Cl)cc1CNc1ccccn1 | -15.1% | 30.4% | -4.6% | 6.4% | ? | 15.8%
SMILES | JMJD2A Tudor inh | HP1b chromo inh | PLK1 PBD block | BAZ2B block | ALOX12 inh | G9a inh
Cc1ccc(NC(=S)NC(=O)c2ccc(F)cc2)cc1S(=O)(=O)Nc1cccc(Cl)c1 | -11.2% | 13.3% | -25.8% | ? | 12.6µM* | ?
O=C(Nc1ccc(S(=O)(=O)Nc2ccccn2)cc1)c1cccc(Br)c1 | -16.1% | 9.2% | 0.7% | -36.1% | 4.3% | .
Cc1cc(C)c(OCC(=O)Nc2ccc(S(=O)(=O)N3CCCC3)cc2)c(C)c1 | -13.8% | 29.8% | -6.9% | 9.2% | ? | 50.1µM*
c1csc(-c2nc3nc4ccccc4nc3n2Cc2ccc3c(c2)OCO3)c1 | 9.2%[11.4 µM] | 11.3% | 26.7µM* | 9.0% | 0.0% | 51.4%[12.7 µM]
CCn1c(-c2cc(-c3ccccc3)sc2N)n[nH]c1=S | -29.0% | 27.0% | -11.8% | -19.6% | 0.0% | 1.12µM*
S=c1nc(C2CCCCC2)[nH]c2ccccc12 | -16.3% | 32.7% | -7.5% | -9.5% | -13.6% | 16.2%
COc1ccc(CC2(CO)CCN(C/C=C/c3ccccc3OC)CC2)cc1 | -20.3% | 11.8% | -10.3% | -2.4% | ? | 5.6%
Oc1ccccc1C1=Nc2ncnn2C(c2ccc(F)cc2)C1 (stereo not drawn) | -20.0% | 33.1% | -24.4% | 56.2µM* | 0.0% | 25.1µM*
Cc1ccc(-c2nc(N3CCOCC3)sc2C(=O)N2CCCCC2)cc1 | -15.0% | 20.4% | 0.7% | -2.9% | -9.2% | -6.9%
CCCN1C(=O)NC2(O)C(=O)c3ccccc3C12O (stereo not drawn) | 6.5% | 17.6% | 0.0% | 38.8% | 104.3% | 28.3%
O=C(CNCc1ccccn1)Nc1cc(S(=O)(=O)N2CCCCC2)ccc1Cl | 79.4µM* | 51.0% | 5.6% | . | 1.7% | 24.8%
Fc1ccc(/C=N/Nc2nccnc2Cl)cc1 | -14.0% | -2.6% | 4.5% | 3.6% | -11.5% | .
O=C(Nc1cccc(S(=O)(=O)N2CCCCCC2)c1)c1ccc(Cl)nc1 | ? | -20.5% | 7.8% | . | -19.1% | .
CCc1cccc(C)c1NC(=O)c1cc(S(=O)(=O)N2CCC3(CC2)OCCO3)ccc1F | -9.2% | 7.2% | . | -3.6% | 0.7% | -0.6%[59 µM]
CCn1c(=O)cc(OCC(=O)N2CCCCCC2)c2ccccc21 | 15.8% | 23.1% | -2.8% | 11.0% | -0.7% | 23.3%[59 µM]
CS(=O)(=O)c1ccc(-c2nnn(CC(=O)N3CCCCC3)n2)cc1 | 0.0% | 37.2% | -11.7% | 4.9% | 3.3% | 13.4%
COc1ccc(CCN(C)C(=O)C2CCN(Cc3ccccc3)CC2)cc1OC | 22.4µM* | ? | -3.7% | 12.2% | -15.8% | 11.1%
CC(C)CNC(=O)C1Nc2ccc(C(F)(F)F)cc2C2C=CCC12 (stereo not drawn) | -22.1% | 14.2% | -7.0% | . | -10.0% | .
Cn1cccc1/C=N/N1CCN(c2ccccn2)CC1 | ? | -58.1% | 0.1% | 50.1µM* | ? | 15.8µM*
